Bioassay records from PubChem BioAssay.
Only a selection was taken, and hits are over-represented in it overall.
Tgondii IFNg – T. gondii growth inhibition under IFN-gamma. Toxoplasma gondii growth in IFN-gamma-treated host cells; stronger effect = lower value. activity change, negative = inhibition, % (concentration not given with the values). hit rate 3.8% among 69,000. AID 1259416; in the data active = activity change below about -70%, passing the limit was not always enough;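 also: host cells are HeLa cells infected with Toxoplasma gondii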
* = called active by the depositor; ! = not active in a repeat.

SMILES	Tgondii IFNg
O=C(Nc1cnc2n1CCCC2)C1CCOC1 (stereo not given)	-2
Cc1ccc(CN(Cc2cc3cccc(C)c3[nH]c2=O)C(=O)c2ccco2)cc1	-79*
Cc1ccc2[nH]c3c(=O)n(CC(=O)N4CCN(c5ncccn5)CC4)cnc3c2c1	10
Cc1noc(-c2ccccc2OCC(=O)O)n1	62
COc1ccc(C(N)=O)cc1-c1ccc(S(C)(=O)=O)cc1	5
O=C(c1cn[nH]c1-n1cnnn1)N1CCCC(CCc2ccc(F)cc2)C1 (stereo not given)	-13
CCOc1cccc(C2c3[nH]c4ccccc4c3CCN2C(=O)C2CCC2)c1 (stereo not given)	483
CCc1ccc(-c2cc3c(=O)n(Cc4nc(-c5ccccc5C)oc4C)ccn3n2)cc1	62
c1cncc(CN(Cc2ccc3c(c2)OCO3)Cc2cccc3nonc23)c1	-8
OC(c1ccccc1)C1CCN(CCc2ccccc2)CC1 (stereo not given)	18
Cc1ccc(CC(=O)Nc2ccc(-c3nc(Cn4cccn4)c(C)o3)cc2)cc1	-39
CCNC(=O)c1ccccc1OCc1nc(-c2ccc3c(c2)OCO3)no1	-30
C(#Cc1ccccc1)CN(Cc1nc(-c2ccco2)no1)C1CC1	-2
Cc1ccc(C(=O)NC(=S)NCCCN2CCOCC2)cc1	-2
Cc1noc(C)c1NC(=O)Nc1ccc2c(c1)C(=O)N([C@H](C)CO)C[C@H](C)[C@H](CN(C)S(=O)(=O)c1cccs1)OCCCC[C@H](C)O2	262
COc1cccc(CNC(=O)Cn2ncc3c(N4CCOCC4)ncnc32)c1	64
Cc1cccc(CN2CCCC3(CCN(CC(=O)N(C)C)C3=O)C2)n1 (stereo not given)	4
c1ccc(CCCN2CCCC3(CCNC3)C2)cc1 (stereo not given)	-10
Cc1cc(C)n(-c2ccc(C(=O)Nc3nnc(CCc4ccccc4)s3)cc2)n1	-26
COc1ccc(-c2nc3sc4c(c3c(=O)[nH]2)CCCC4)cc1	-87*
COc1cc(NCCS(=O)(=O)c2ccc(C)cc2)ncn1	0
Cc1ccc(NC(=O)c2nnn(Cc3nc(-c4cccc(Cl)c4)oc3C)c2C)c(Br)c1	134
Cc1cnc(C)c(-c2cc(N)nc3[nH]ccc23)n1	196
O=C(NCCCOc1cccnc1)[C@H]1Cc2ccccc2CN1	4
Cc1ccccc1NC(=O)c1cncc(NS(=O)(=O)c2ccc(Br)cc2)c1	1
SMILES	Tgondii IFNg
Cc1nc(-c2ccc(F)cc2)sc1CCNC(=O)c1ccc(Br)cc1	-81*
COc1ncc(C(=O)NC(Cc2ccccc2)c2ccc3c(c2)OCCO3)cn1 (stereo not given)	67
COc1cc(C(F)(F)F)cc(C(F)(F)F)c1C(=O)Oc1ccc(Cl)cc1	-96*
CC(C)NC(=O)C1CCC2(CCN(Cc3ccccc3)CC2)CO1 (stereo not given)	-1
Cn1c(-c2ccccc2)cnc1NC(=O)c1nonc1N	-104*
Cc1nc(-c2ccc(-n3ccnc3-c3ccccc3Cn3cccn3)cc2)n[nH]1	-14
CCc1ncc(-c2nccn2Cc2cnn(-c3ccc(F)cc3)c2)cn1	-6
CCOc1ccc(C(=O)NCCc2sc(-c3ccc(C)cc3)nc2C)cc1	2
Cc1cc(C(=O)NCc2ccc(S(=O)(=O)N(C)C)cc2)nc(N2CCCCC2)n1	-43
C=CCNc1ccccc1C(=O)N(C)Cc1ccc(CC)cn1	12
COc1ncccc1-c1cc(C)ccc1N1CCOC1=O	6
Cc1cc(C)n(Cc2nc(-c3ccc(NC(=O)c4ccc(C#N)cc4)cc3)oc2C)n1	-13
CCCCC1C=CCN1C(=O)c1cccc(C#CC(C)(C)O)c1 (stereo not given)	18
O=C(Nc1ccc2c(c1)ncn2-c1ccccc1)c1cccs1	-95*
CCOc1ccc(C(=O)Nc2ccc(N3CCN(C(C)=O)CC3)cc2)cc1[N+](=O)[O-]	-13
CCN(CC)CCCNC(=O)c1ccc2ccc(N3CCC(C)CC3)n2c1	-46
CC(C)CCN1C2(CCN(C(=O)c3ccno3)C2)c2ccccc2S1(=O)=O (stereo not given)	10
COc1ccc2c3c([nH]c2c1)[C@@H](CO)N(S(C)(=O)=O)CC31CCN(CC2CCCC2)CC1	-107*
Cc1ccccc1-c1ccc2c(c1)O[C@@H](CN(C)C(=O)Nc1ccc(C(F)(F)F)cc1)[C@H](C)CN([C@H](C)CO)S2(=O)=O	-92*
COc1cccc(CC(=O)Nc2ccc3c(c2)CCC(=O)N3C)c1	-37
Cc1cnn(Cc2ccc(Cl)cc2)c1NC(=O)c1cc(-c2cnn(C)c2C)on1	-14
COc1cccc(-c2nc(Cn3nnc(C(=O)Nc4cc(C)cc(C)c4)c3C)c(C)o2)c1OC	-105*
COc1ccc(CNC(=O)CCC2Nc3c4ccccc4nc(=S)n3C2=O)cc1 (stereo not given)	17
Cc1ccccc1C(=O)O/N=C1\C(=O)c2ccccc2-c2ccccc21	-86*
CCOc1ncccc1-c1ccc(C)nc1N	-90*
SMILES	Tgondii IFNg
CCOc1cccc(C2c3[nH]c4ccccc4c3CCN2C(=O)c2ccc(F)cc2)c1 (stereo not given)	-98*
Clc1ccc(CSc2nnc(-c3c[nH]c4ccccc34)o2)cc1	-58
Cc1ncnc2c1CCN(CCN1CCCC1)CC2	-31
COc1cc([C@@H]2c3cc4c(cc3C(OC3O[C@@H]5COC(C)O[C@H]5[C@H](O)[C@H]3O)C3COC(=O)[C@@H]32)OCO4)cc(OC)c1O (stereo not given in full)	-70
Cn1ncc2c1C(COCC1CC1)CN(C(=O)c1ccccn1)C2 (stereo not given)	4
CCN(CCOC)c1cc(C2CCNCC2)ncn1	-3
COc1ccc2nc(Cl)c(CNCc3ccccc3F)c(N3CCOCC3)c2c1	-99*
CC(C)(C)c1ccc(C(=O)N2CCN(C(=O)c3ccc(C(C)(C)C)cc3)CC2)cc1	-49
COC1C=COC2(C)Oc3c(C)c(O)c4c(c3C2=O)C2(C=C(NC(=O)/C(C)=C\C=C/C(C)C(O)C(C)C(O)C(C)C(OC(C)=O)C1C)C4=O)OCC(=O)O2 (stereo not given)	14
C[C@]12CCC3c4ccc(O)cc4CCC3C1C[C@@H](O)[C@@H]2O (stereo not given in full)	-4
CCOC(=O)c1nn(Cc2ccccc2)c2c1CN(C(=O)Cn1nc3ccccc3n1)CC2	-15
CCSc1nc(CC(=O)N2CC[C@H]3CC[C@@H](C2)N3)cs1	31
CC(C)(C#N)c1ccc(N2C(=O)OCc3cnc4ccc(-c5cnc6ccccc6c5)cc4c32)cc1	-85*
CCOc1ccc2nc(SCC(=O)c3ccc4c(c3)OCCO4)c(C#N)cc2c1	-50
CN(C)c1ccc(NC(=O)c2cccs2)cc1	38
CCOC(=O)N1CCC2(CC1)OC(=O)C(C)=C2C(=O)NCc1ccccc1	43
CCc1cc(N2CCC3(CC2)CNC(=O)C3)nc(N2CCCC2)n1	-53
Cc1ccc2c(n1)N(CC1CC1)CCN(C(=O)c1ccoc1)C2	46
Cc1ccc(C2c3[nH]c4ccccc4c3CCN2C(=O)c2ccnn2C)cc1 (stereo not given)	175
CN(C)S(=O)(=O)CCNC(=O)C(=O)N1CCc2ccccc21	-1
Cc1cc(C)cc(NC(=O)N2CCC3(CC2)Nc2cc(C)ccc2-n2cccc23)c1	-108*
